S1P4 antag = antagonists of human S1P4 receptor | 220,000 compounds, 0.26% hits | O95977 | S1P4-expressing cells, antagonist mode, reporter read-out | AID 1510 | inhibition, % at 4.98 µM; in the data active means inhibition above about 29%
Target sequence (O95977 whole entry, looked up): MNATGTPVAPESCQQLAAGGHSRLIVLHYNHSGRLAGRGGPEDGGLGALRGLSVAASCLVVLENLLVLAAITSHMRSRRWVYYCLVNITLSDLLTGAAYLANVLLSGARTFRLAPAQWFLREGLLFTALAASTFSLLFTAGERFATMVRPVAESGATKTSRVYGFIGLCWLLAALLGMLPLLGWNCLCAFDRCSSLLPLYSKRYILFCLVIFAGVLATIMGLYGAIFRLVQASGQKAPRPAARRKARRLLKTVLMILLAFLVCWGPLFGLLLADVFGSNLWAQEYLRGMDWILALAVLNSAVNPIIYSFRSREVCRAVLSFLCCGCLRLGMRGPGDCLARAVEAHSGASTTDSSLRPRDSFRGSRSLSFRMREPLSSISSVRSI
Hsp70 activator = Hsp70 transcriptional activation, primary screen | HeLa Hsp70 promoter luciferase reporter, luminescence; scaled: vehicle 0, proteasome-inhibitor control 100% | AID 1203 | activation, % at 10 µM | 200,000 compounds, 0.04% hits;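 active means activation above the mean across all tested compounds plus 3 SD, cutoff set per campaign, cut at about 5.5% in these data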
S1P4 ag = activates the human S1P4 receptor; O95977; S1P4-expressing cell line, agonist reporter assay; activation, % at 4.98 µM; 220,000 compounds, 0.35% hits; in the data active means activation above about 11%
CHOP inh = blocks CHOP induction under ER stress. CHO-K1 CHOP-promoter luciferase, tunicamycin-induced, 15-18 h. AID 2732. inhibition, % at 10 µM. 220,000 compounds, 3.8% hits;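 active means compounds that reduced the stress-induced luciferase reporter signal by more than about 70% of percent inhibition, limit read from the data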
Hits are given with their value; n = inactive; x = not tested or not shown; ! = not confirmed by another sample. Compounds with a hit are over-represented: about 4.2% of the library has one in this group of screens.

SMILES	S1P4 antag	Hsp70 activator	S1P4 ag	CHOP inh
CCCCOc1ccc(C(C)NC(=O)CCS(=O)(=O)Cc2ccccc2F)cc1 (stereo unspecified)	n	n	n	71
CCOc1cc(NC(=O)C2CCCCC2)c(OCC)cc1NC(=O)c1ccco1	n	n	n	84
O=S(=O)(Nc1nc2ccccc2nc1Nc1ccc(N2CCOCC2)cc1)c1cc(Cl)ccc1Cl	n	n	n	74
O=C(NCC1CCCCN1)c1cc(OCC(F)(F)F)ccc1OCC(F)(F)F (stereo unspecified)	n	n	n	73.7!
Cc1ccccc1Cn1c(=O)n(Cc2ccco2)c(=O)c2ccccc21	n	n	n	87.5
C=CCn1c(SCC(=O)c2[nH]c(C)c(C(C)=O)c2C)nnc1-c1ccncc1	n	n	n	n
O=C(O)c1ccc(NC2=C/C(=N/S(=O)(=O)c3ccccc3)c3ccccc3C2=O)cc1	n	n	n	103.0
CCOC(=O)C1=C(C)NC(C)=C(C(=O)OCC)C1c1cn(-c2ccccc2)nc1-c1ccco1	n	n	n	84.5
CC(/C=N/Nc1nc(N2CCCCC2)nc(N2CCCCC2)n1)=C\c1ccccc1	n	n	n	73
CN(C)c1cccc(C(=O)OCc2cc(=O)oc3cc(O)ccc23)c1	n	n	n	90
FC(F)(F)c1nnc(-c2ccccc2)nc1Oc1ccc(Cl)cc1Cl	n	n	n	n
O=C(Cc1cccs1)Nc1cccc(-c2nnc(-c3ccco3)o2)c1	n	n	n	n
CC1CCCCC1NCc1cccc([N+](=O)[O-])c1 (stereo unspecified)	n	n	n	n
CCN(C(=O)c1ccc2c(Cl)c3c(nc2c1)CCC3)c1ccc(C)c(C)c1	n	n	n	91
CCOC(=O)C(C(=O)Nc1nc2ccccc2s1)C1CCCCC1 (stereo unspecified)	n	n	n	74.2
Cc1cc(C)cc(NC(=O)C2CCCN(c3nc(C)cc(C)n3)C2)c1 (stereo unspecified)	n	n	n	70
CC(C)OCCCN1C(=O)c2[nH]nc(-c3ccccc3O)c2C1c1cccc(Cl)c1 (stereo unspecified)	n	n	n	94.5
Cc1ccc(-c2nnn(CC(=O)N(Cc3cccs3)C(C(=O)NC(C)(C)C)c3ccc(C)o3)n2)o1 (stereo unspecified)	n	n	n	76
COC(=O)CSC1=NS(=O)(=O)c2ccccc21	n	n	n	n
CC/C(O)=C1\C(=O)CCCC1=NCCc1nc2ccccc2[nH]1	n	n	n	n
N#CC1=C(SCC(=O)NC2CCCCC2)NC(=O)CC1c1ccco1 (stereo unspecified)	n	n	n	n
COc1ccc(C2N(c3ccc(C)cc3)CCN2c2ccc(C)cc2)cc1O	n	n	n	95.5
CCN(CC)S(=O)(=O)c1ccc(Cl)c(NC(=O)c2cc(Cl)cc(Cl)c2)c1	n	n	n	89.4
NC(=O)c1ccc(NC(=O)c2ccccc2S(=O)(=O)c2ccccc2[N+](=O)[O-])cc1	n	n	n	n
CCOc1ccc(NS(=O)(=O)N(C)C)cc1	n	n	n	n
SMILES	S1P4 antag	Hsp70 activator	S1P4 ag	CHOP inh
CCCOC(=O)c1c(NC(=O)CCCn2nc([N+](=O)[O-])cc2C)sc(C(=O)OC)c1C	n	n	n	n
COc1ccc(-n2c(C)nc3c(cnn3-c3ccc(C)c(C)c3)c2=O)cc1	n	n	n	73
COc1cc(/C=N/NC(N)=S)cc(Br)c1OCc1ccccc1F	n	n	n	n
Cc1oc(C)c2c(=O)ccc3c(c12)OC(N)=C(C#N)C3c1ccccc1Cl (stereo unspecified)	n	n	n	81
COc1ccc(-c2csc(Nc3ccc(S(=O)(=O)Nc4cc(OC)nc(OC)n4)cc3)n2)cc1	n	n	n	88.8
O=C(Nc1ccc(Cl)cc1)Nc1csc([N+](=O)[O-])c1	n	x	n	75.7
CC(C)N(Cc1nc(-c2ccccc2)no1)C(=O)CSc1ccccc1	n	n	n	n
Cc1cccc(NC(=O)CN2C(=O)N/C(=C/c3ccc(C)s3)C2=O)c1	n	n	n	92.1
O=C(CN1CCCC(O)C1)N1c2ccccc2Sc2ccc(C(F)(F)F)cc21 (stereo unspecified)	n	n	n	n
COc1ccc(-c2cc(=O)n(-c3ccc([N+](=O)[O-])cc3)[nH]2)cc1	n	n	n	n
N#Cc1ccc(N/N=C/c2ccccc2)c([N+](=O)[O-])c1	n	n	n	n
Clc1nc(NCc2ccco2)nc(N2CCCCC2)n1	n	n	n	n
CCOC(=O)c1cc2c(=O)n3ccccc3nc2n(CC2CCCO2)c1=NC(=O)/C=C/c1ccccc1 (stereo unspecified)	n	n	n	n
CC(C)(C)c1ccc(NC(=O)CSc2nnc(-c3n[nH]c4ccccc34)o2)cc1	n	n	n	94
O=C(Nc1ccc(F)cc1)c1cc(Cl)sc1Cl	n	n	n	n
Cc1cccc(Nc2nc(N)c([N+](=O)[O-])c(NCCO)n2)c1	n	x	n	n
CCOC(=O)c1ccccc1NC(=O)c1cn(-c2ccc(OC)cc2)c(=O)c2ccccc12	n	n	n	n
CCn1c2ccccc2c2nnc(SCC(=O)Nc3cc(C)on3)nc21	n	n	n	n
COc1ccc(CN(CCC(c2ccccc2)c2ccc(OC(C)C)cc2)C(=O)CCl)cc1OC (stereo unspecified)	n	n	n	110
CC(=O)Nc1ncnc2c1c(-c1ccc(Cl)cc1)nn2C(C)(C)C	n	n	n	n
N#C/C(C(N)=O)=c1/ccc2c(c1)N1C3=C(CCCC3)CC3CCCCC31N=2 (stereo unspecified)	n	n	n	82
CCCc1cc(=O)[nH]c(Nc2ccc(Cl)cc2)n1	n	n	n	n
COc1ccc(/C=N/NC(=O)c2csc(-n3nc(C)cc3C(F)(F)F)n2)cc1	n	n	n	79.1
COc1ccc(/C=N/NC(=O)c2ccc(COc3ccccc3Cl)o2)c(OC)c1C	n	n	n	87
OC(CNCCC(c1ccccc1)c1ccccc1)COc1ccccc1 (stereo unspecified)	n	n	n	74.3
SMILES	S1P4 antag	Hsp70 activator	S1P4 ag	CHOP inh
O=C(COC(=O)Cn1cnc2ccccc2c1=O)NCCC1=CCCCC1	n	n	n	n
CC1CCCN(C(=O)Cc2ccc(F)cc2)C1 (stereo unspecified)	n	n	n	n
Cc1cc(CC(C)C)n(-c2nc3ccccc3c(=O)n2OCC(=O)N(C)C)n1	n	n	n	n
C=CCn1c(SCC(=O)Nc2sccc2C(N)=O)nc2ccc(Cl)cc2c1=O	n	n	n	78
CCCCc1c(C)c2cc(C)ccc2[nH]c1=O	n	n	n	78.9
Cc1ccc(NC(=O)COC(=O)c2cc(Cl)ccc2Cl)c(Br)c1	n	n	n	n
CN(C)c1ccc(C(=O)Nc2nc3c(s2)CCCC3)cc1	n	n	n	92
Cc1cc(-n2c(SCC(=O)NCc3cccs3)nc3n[nH]c(C)c3c2=N)ccc1Cl	n	n	n	81
CN(CC(=O)Nc1nc2ccccc2s1)S(=O)(=O)c1ccc(Cl)cc1	n	n	n	84
COC(=O)/C(C#N)=C/c1c(Oc2cccc(C)c2C)nc2ccccn2c1=O	n	x	n	86
Cc1cccn2c(=O)c3cc(C(=O)NCc4cccnc4)c(=N)n(C(C)C)c3nc12	n	n	n	n
CN(C)C(=O)Cn1cnc2c(cnn2-c2ccccc2Cl)c1=O	n	n	n	89.4
CCOC(=O)c1ccc(NC(=O)c2nc[nH]c2C(=O)N2CCc3ccccc3C2)cc1	x	x	x	72.2
O=C(Cn1ncc2c1-c1ccccc1OC2)Nc1ccc(S(=O)(=O)N2CCCCC2)cc1	n	n	n	86
O=C(CCc1nc(-c2ccccc2)no1)N1CCCC1	n	n	n	n
CCCn1c(NC(=O)c2ccc(C)cc2)nc2ccccc21	n	n	n	n
Cn1c2ccc(F)cc2c2ncn(CCCN(CCO)CCO)c(=O)c21	n	n	n	n

Bioassay records (PubChem)
